The results in this text go back to PubChem BioAssay (NCATS).

Test [1] has as its system CRL-7250. Briefly: Cytotoxic Profiling of Annotated Libraries Using Quantitative High-Throughput Screening (AID 1296008). Also: nearly all actives have a fitted effect of over 60% in size. Particulars: Five cell lines viability, CellTiter-Glo ATP luminescence, 48-72 h; max response: hits give low values. The essentials:
(§1)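 Cytotoxicity was measured as CellTiter-Glo ATP luminescence, read after 10 min at room temperature. Compound treatment of the cells lasted 48 or 72 hr at 37 degrees Celsius in a qHTS format.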
A general note: Cellular ATP, detected with luciferase, serves as a proxy for viable cell number.

In test [2] the test system is KB-3-1. Described as above. Particulars: Five cell lines viability, CellTiter-Glo ATP luminescence, 48-72 h; max response: hits give low values. The essentials:
as §1

Test [3] concerns NIH3T3. Described as above. The note with it: Five cell lines viability, CellTiter-Glo ATP luminescence, 48-72 h; max response: hits give low values. A digest of the protocol:
as §1

The test system of test [4] is C33A. Briefly: Primary qHTS to identify gynecologic anti-cancer compounds using libraries of approved drugs and bioactive compounds (AID 1345084). Also: nearly all actives have a fitted effect of over 55% in size. The note with it: Gynecologic cancer cell panel viability, ATPlite luminescence, 48 h; series mostly up to 57.5 µM. The essentials:
(§2)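 Luminescence from the ATPlite ATP-monitoring reagent indicates viable cell number; lower signal means cytotoxicity. Cells received compound 16 h after seeding and were exposed for 48 h across five concentrations.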
A general note: qHTS replaces the single test concentration by a dilution series.

Test [5] deals with CAOV3. The test is described as above. The note with it: Gynecologic cancer cell panel viability, ATPlite luminescence, 48 h; series mostly up to 57.5 µM. A digest of the protocol: as §2
The subject of test [6] is CASKI. Described as above. The note with it: Gynecologic cancer cell panel viability, ATPlite luminescence, 48 h; series mostly up to 57.5 µM. The essentials:
as §2

Test [7] deals with Es-2. Described as above. The note with it: Gynecologic cancer cell panel viability, ATPlite luminescence, 48 h; series mostly up to 57.5 µM. The essentials: as §2
The test system of test [8] is HeLa. The test is described as above. The note with it: Gynecologic cancer cell panel viability, ATPlite luminescence, 48 h; series mostly up to 57.5 µM. A digest of the protocol: as §2
Test [9] has as its system Hek293T. Described as above. The note with it: Gynecologic cancer cell panel viability, ATPlite luminescence, 48 h, control line for the selectivity index; series mostly up to 57.5 µM. The essentials:
as §2

Test [10] has as its system JEG-3. The description is as above. Particulars: Gynecologic cancer cell panel viability, ATPlite luminescence, 48 h; series mostly up to 57.5 µM. A digest of the protocol:
as §2

The subject of test [11] is OV90. Described as above. Particulars: Gynecologic cancer cell panel viability, ATPlite luminescence, 48 h; series mostly up to 57.5 µM. A digest of the protocol:
as §2

The subject of test [12] is PA-1. Described as above. The note with it: Gynecologic cancer cell panel viability, ATPlite luminescence, 48 h; series mostly up to 57.5 µM. The essentials: as §2
For test [13], the system named is HaCat. Nature of the test: Cytotoxic Profiling of Annotated Libraries Using Quantitative High-Throughput Screening (AID 1296008). Also: nearly all actives have a fitted effect of over 60% in size. The note with it: Five cell lines viability, CellTiter-Glo ATP luminescence, 48-72 h; max response: hits give low values. The essentials: as §1

Inconclusive results are not listed. Values without a mark were called inactive. The source made the active and inactive calls. Calls follow the shape of the dose curve; as a rule, active = well fitted curve in the direction sought with a large enough effect; inconclusive = small, poorly fitted or top-dose-only effect, or another doubt; inactive = no such curve, though single readings can be large; an effect the other way counts as inactive or inconclusive.
% is scaled to controls: 0 for no effect and ±100 for the full control effect; potency is read from the fitted curve at half-maximal effect.

For the compound `COc1ccccc1C(=O)Nc1cc2c(cc1N1CCCC1)n(C)c(=O)n2C`, the results for the max response in [1], in test [2] and in test [3] were -29%, -11.6% and -10.9%, respectively. Further, the Potency entry in [4], in test [5], in [6], in test [7], in test [8] and in [9] was “inactive” each time. Also, the Potency result in [10], in [11] and in test [12] was “inactive” in each case.
`Cc1cc(C(C)Nc2ccccc2C(=O)O)c2nc(N3CCOCC3)cc(=O)n2c1` (stereo not given): in test [1], the max response is -22.4%. Further, the results for the Potency in [13] and in test [3] were 7.31 µM (active) and 23.1 µM (active), respectively. For the same compound, the Potency entry in [4], in test [7], in test [8] and in test [11] was “inactive” throughout.
As for `C/C=C(/C)C(=O)O[C@@H]1C[C@@H](OC(=O)CC(C)C)C2(C)C3C(=O)C=C(C)C2C3C1(C)C` (stereo not given in full), the max response is 0.438% in test [1], 5.54% in test [2] and -2.22% in test [3]. Besides, the Potency entry in test [4], in test [5], in [6], in test [7], in test [8] and in test [9] was “inactive” throughout. The Potency entry in [10] and in [11] was “inactive” in each case.
As for `Cn1ccc(NC(=O)c2cc(Oc3ccc(C(=O)N4CCC4)c(F)c3)c3c(c2)OC(C)(C)C3)n1`, the max response is 3.93% in test [1], 1.91% in test [2] and 4.11% in [3]. The Potency entry in test [4], in [5], in test [6], in [7], in test [8] and in test [9] was “inactive” throughout. Moreover, the Potency result in [10], in test [11] and in test [12] was “inactive” each time.
Regarding `CC1(CO)CC2C(O)C3=C(CC(C)(O)C2C1)C(=O)OC3` (stereo not given), the max response in test [1] was -1.99%; in [2] it was 9.13%; in [3], 1.99%. Moreover, the Potency result in [4], in test [5], in test [6], in test [7], in test [8] and in [9] was “inactive” throughout. Further, the Potency result in [10], in test [11] and in test [12] was “inactive” throughout.
Consider `CCN(c1cc(-c2ccc(CN3CCOCC3)cc2)cc(C(=O)NCc2c(C)cc(C)[nH]c2=O)c1C)C1CCOCC1`, for which the max response in test [1] was -21.9%; in test [2] it was -1.86%; in [3] it was -11.7%. Also, the Potency entry in [4], in [5], in test [6], in test [7], in test [8] and in [9] was “inactive” throughout. Moreover, the Potency entry in test [10], in test [11] and in [12] was “inactive” throughout.
With `Clc1cccc(COc2cncc(N3CCNCC3)n2)c1`, the call in [1] was inactive. Further, the max response in test [2] is -0.792%; in test [3], -5.94%. The Potency entry in test [4], in test [5], in [6], in test [7], in test [8] and in test [9] was “inactive” throughout. In addition, the Potency result in [10], in test [11] and in test [12] was “inactive” in each case.
Take `CC(=O)Nc1cccc(Nc2ncnc(N3CCC(OCc4ccc(OC(F)(F)F)cc4)CC3)n2)c1C`: the Potency in test [1] was 13 µM (active). Moreover, the results for the max response in [13] and in test [3] were -26.7% and -3.89%, respectively. Also, the Potency result in test [5], in [6], in [7], in test [8], in [10] and in test [11] was “inactive” in each case. In addition, in test [12], the Potency entry was “inactive”.
Take `O=C(Cc1c(F)cccc1F)Nc1cc(OCc2ccc(Cl)cc2)ccn1`: the max response is 3.56% in test [1] and -10.7% in test [3]. Besides, the call in test [2] was inactive. Moreover, the Potency entry in test [4], in test [5], in test [6], in [7], in [8] and in test [9] was “inactive” in each case. Besides, the Potency result in [10], in [11] and in test [12] was “inactive” throughout.
For `COc1cc(O)c2c(c1)/C=C/C[C@H](O)[C@H](O)C(=O)/C=C\C[C@H](C)OC2=O`, the Potency in test [1] is 16.4 µM (active); in test [13], 9.2 µM (active); in [3], 5.8 µM (active); in test [5] it was 22.4 µM (active); in test [7], 15.8 µM (active); in test [9], 15.8 µM (active). In [12], the Potency was 14.1 µM (active). For the same compound, in [10], the Potency entry is “inactive”.
With `CC(=O)Nc1nc(C)c(-c2nc(N3CCCC(O)C3)no2)s1` (stereo not given), the results for the Potency in test [1], in test [13] and in test [3] were 8.2 µM (active), 4.11 µM (active) and 18.4 µM (active), respectively. In addition, the Potency result in test [4] and in [7] was “inactive” throughout.
`CC1=CC2/C=C(\C)CCC3OC(C)(C)OC3CCC(=O)C23C(=O)NC(CC(C)C)C3C1C` (stereo not given): the max response in [1] is 4.29%; in test [2], 3.72%; in [3], -3.16%. Further, the Potency entry in [4], in test [6], in test [7], in test [8], in test [9] and in test [10] was “inactive” throughout. The Potency result in test [11] and in [12] was “inactive” in each case.
Take `Cc1cc(C)c2c(c1)C(N(Cc1cc(C(F)(F)F)cc(C(F)(F)F)c1)c1nnn(C)n1)CCCN2CC1CCC(C(=O)O)CC1` (stereo not given): the max response in test [1] was 2.9%. The Potency in [2] is 14.6 µM (active). Besides, the Potency result in [4], in test [5], in test [6], in [9], in test [10] and in test [11] was “inactive” each time.
For `Cc1c(C(=O)Nc2ccc(N3CCC(N4CCOCC4)CC3)c(C#N)c2)cnn1-c1ccc(Cl)cc1`, the Potency in test [1] was 1.16 µM (active); in [2], 1.46 µM (active); in [3], 0.366 µM (active); in test [4] it was 0.891 µM (active); in [10], 0.794 µM (active). Besides, the Potency result in test [5], in [6] and in [8] was “inactive” throughout.
